Assay results reported in PubChem BioAssay (Tox21).
Inconclusive results are not listed. Activity calls are given as the source filed them. Calls follow the shape of the dose curve; as a rule, active = well fitted cell-killing curve with a large enough effect in the repeat runs; inconclusive = weak or mixed curves, or effect the other way; inactive = no such curve, though single readings can be large or run the other way.

Experiment: qHTS assay for identifying genotoxic compounds that show differential cytotoxicity against isogenic chicken DT40 cell lines with known DNA damage response pathways - Rev3 mutant cell line (AID 743014); also: nearly all actives have a fitted effect of over 55% in size
Conditions: chicken DT40 Rev3-/- viability, CellTiter-Glo, 40 h; series mostly up to 68.4 µM; activity, negative = cytotoxicity: at the top concentration
From the text: National Center for Advancing Translational Sciences [NCATS]
NIH Chemical Genomics Center [NCGC]
U.S. Environmental Protection Agency [EPA]
National Institutes of Environmental Health Sciences [NIEHS]
National Toxicology Program [NTP]
U.S. Food and Drug Administration [FDA]
DNA repair pathways play a critical role in cellular homeostasis by repairing DNA damage induced by endogenous processes and xenobiotics. Isogenic chicken DT40 cell lines deficient in different DNA repair pathways can be used to identify genotoxic compounds and aid in characterizing the nature of the DNA damage induced. Two DNA repair-deficient cell lines with disrupted genes, Rad54/Ku70 or Rev3, were used to screen the Tox21 10K compound library. Possible genotoxicity was based on the presence of a significant increase in cytotoxicity in one or more of the DNA repair-deficient cell lines compared to that observed in the parental DNA repair-proficient cell line. CellTiter Glo viability assay (Promega, Madison, WI) was used to measure cell viability in these cells after compound treatment. This assay includes the data from the Rev3 mutant cell line.
Tox21 Assay Protocol Summary:
300 DT40 mutant cells in 5 uL/well were dispensed into white, solid-bottom 1536-well plates using a Multidrop Combi (ThermoFisher Scientific, Waltham, MA) dispenser. After the assay plates were incubated at 37 C/5% CO2 for approximately 0.5 hour, 23 nL of compounds dissolved in DMSO, positive controls or DMSO only was transferred into the assay plate by a pintool work station (Kalypsys, San Diego, CA). The assay plates were incubated at 37 C/5% CO2 for 40 hours. After 5 uL per well of CellTiter-Glo reagent was added into each well of the assay plates, the plates were incubated for 30 min at room temperature and the luminescence intensity of the plates was measured using a ViewLux (PerkinElmer, Shelton, CT) plate reader.
% is scaled to controls: 0 for no effect and ±100 for the full control effect; potency is read from the fitted curve at half-maximal effect.

SMILES	Potency	activity, negative = cytotoxicity
C#C[C@]1(OC(C)=O)CC[C@H]2[C@@H]3CCC4=CC(=O)CC[C@@H]4[C@H]3CC[C@@]21C	10.6 µM (active)	–
O=C(O)C1=C(CSc2nnnn2CS(=O)(=O)O)CS[C@@H]2[C@H](NC(=O)[C@H](O)c3ccccc3)C(=O)N12	–	12.5% (inactive)
Cc1cc2nc3c(=O)[nH]c(=O)nc-3n(C[C@H](O)[C@H](O)[C@H](O)COP(=O)(O)OP(=O)(O)OC[C@H]3O[C@@H](n4cnc5c(N)ncnc54)[C@H](O)[C@@H]3O)c2cc1C	–	5.08% (inactive)
COc1ccc(/C=C/C(=O)OCCC(C)C)cc1	–	-9.43% (inactive)
C[C@H](CSC(=O)c1ccccc1)C(=O)N1C[C@@H](Sc2ccccc2)C[C@H]1C(=O)O	–	-5.22% (inactive)
O=C(Cc1cccs1)N[C@@H]1C(=O)N2C(C(=O)[O-])=C(C[n+]3ccccc3)CS[C@H]12	–	-5.24% (inactive)
CCOC(=O)C1=C(COCCN)NC(C)=C(C(=O)OC)C1c1ccccc1Cl (stereo not given)	13.3 µM (active)	–
O=P(O)(O)OC(CO)CO	–	0.999% (inactive)
O=C1c2ccccc2C(=O)C1c1ccc(Cl)cc1	–	12.3% (inactive)
CC1CS(=O)(=O)CCN1/N=C/c1ccc([N+](=O)[O-])o1 (stereo not given)	–	11.6% [at 31.4 µM] (inactive)
CO[C@H]1C[C@H](O[C@H]2[C@H](C)O[C@@H](O[C@@H]3/C(C)=C/C[C@@H]4C[C@@H](C[C@]5(C=C[C@H](C)[C@@H](C6CCCCC6)O5)O4)OC(=O)[C@@H]4C=C(C)[C@@H](O)[C@H]5OC/C(=C\C=C\[C@@H]3C)[C@]54O)C[C@@H]2OC)O[C@@H](C)[C@@H]1O	6.68 µM (active)	–
C/C1=C2N=C(/C=C3N=C(/C(C)=C4\[N-]C(C(CC(N)=O)C4(C)CCC(=O)NCC(C)OP(=O)([O-])OC4C(CO)OC(n5cnc6cc(C)c(C)cc65)C4O)C4(C)N=C1C(CCC(N)=O)C4(C)CC(N)=O)C(CCC(N)=O)C\3(C)C)C(CCC(N)=O)C/2(C)CC(N)=O.[CH3-].[Co+3] (stereo not given)	–	-24.7% (inactive)
CCCCC[C@H](O)/C=C/[C@H]1[C@H](O)CC(=O)[C@@H]1CCCCCCC(=O)O	–	-6.18% [at 31.4 µM] (inactive)
NCCCNCCCCNC(=O)C(O)NC(=O)CCCCCCN=C(N)N (stereo not given)	1.68 µM (active)	–
C=C1/C(=C\C=C2/CCC[C@]3(C)[C@@H]([C@H](C)OCCC(C)(C)O)CC[C@@H]23)C[C@@H](O)C[C@@H]1O	13.3 µM (active)	–
CCCC(CCC)C(N)=O	–	1.35% (inactive)
Nc1nc(=O)n([C@@H]2CS[C@H](CO)O2)cc1F	–	6.22% (inactive)
CCCCC(O)c1ccccc1 (stereo not given)	–	9.78% (inactive)
CO[C@H]1C[C@@H]2CC[C@@H](C)[C@@](O)(O2)C(=O)C(=O)N2CCCC[C@H]2C(=O)O[C@H]([C@H](C)C[C@@H]2CC[C@@H](OC(=O)C(C)(CO)CO)[C@H](OC)C2)CC(=O)[C@H](C)/C=C(\C)[C@@H](O)[C@@H](OC)C(=O)[C@H](C)C[C@H](C)/C=C/C=C/C=C/1C	–	15% (inactive)
CC[C@H](CC[C@@H](C)[C@H]1CC[C@H]2[C@@H]3CC=C4C[C@@H](O)CC[C@]4(C)[C@H]3CC[C@]12C)C(C)C	–	13.2% (inactive)

SMILES	Potency	activity, negative = cytotoxicity
Cc1ccccc1OCC(O)CNCCOc1ccc(C(N)=O)cc1 (stereo not given)	–	13.7% (inactive)
C/C1=C2N=C(/C=C3N=C(/C(C)=C4\[N-][C@@](C)([C@@H]5N=C1[C@](C)(CCC(=O)NCC(C)OP(=O)(O)O[C@H]1[C@@H](O)[C@@H](n6cnc7cc(C)c(C)cc76)O[C@@H]1CO)[C@H]5CC(N)=O)[C@@](C)(CC(N)=O)[C@@H]4CCC(N)=O)[C@@](C)(CC(N)=O)[C@@H]\3CCC(N)=O)C(C)(C)[C@@H]/2CCC(N)=O.CC(=O)O.[Co] (stereo not given in full)	–	-0.0667% (inactive)
CCCCOC(=O)C(=O)Nc1cccc(-c2nn[nH]n2)c1	–	0.804% (inactive)
COc1ccc(C2(C#N)CCC(C(=O)O)CC2)cc1OC1CCCC1 (stereo not given)	–	9.09% (inactive)
CC(C)(C)NC(=O)[C@H]1CC[C@H]2[C@@H]3CC=C4C=C(C(=O)O)CC[C@]4(C)[C@H]3CC[C@]12C	–	-19% (inactive)
CCC(=O)O[C@H]1CC[C@H]2[C@@H]3CCc4cc(O)ccc4[C@H]3CC[C@]12C	21.1 µM (active)	–
OC1OC[C@@H](O)[C@H](O)[C@@H]1O (stereo not given in full)	–	-3.69% (inactive)
CCCC(=O)O[C@]1(C(=O)COC(C)=O)CC[C@H]2[C@@H]3C[C@H](F)C4=CC(=O)C=C[C@]4(C)[C@@]3(F)[C@@H](O)C[C@@]21C	29.8 µM (active)	–
Cn1nnnc1SCC1=C(C(=O)O)N2C(=O)[C@@H](NC(=O)[C@H](O)c3ccccc3)[C@H]2SC1	–	15.5% [at 31.4 µM] (inactive)
Cc1ccccc1CNc1ncnc2c1ncn2[C@@H]1O[C@H](CO)[C@@H](O)[C@H]1O	21.1 µM (active)	–
C[C@@H]1CCC2[C@@H](C)[C@@H](O)O[C@@H]3O[C@@]4(C)CC[C@@H]1[C@@]23OO4 (stereo not given in full)	0.133 µM (active)	–
C[C@@H](O)[C@H]1C(=O)N2C(C(=O)[O-])=C(SC3Cn4cnc[n+]4C3)[C@H](C)[C@H]12 (stereo not given in full)	–	-18% (inactive)
N[C@@H](C(=O)N[C@@H]1C(=O)N2C(C(=O)O)=C(Cl)CC[C@H]12)c1ccccc1	–	1.25% (inactive)
CC1(O)CCC(C(C)(C)O)CC1 (stereo not given)	–	13.8% (inactive)
C=C1CC[C@H](O)CC1=C/C=C1\CCC[C@]2(C)[C@@H]([C@H](C)CCCC(C)(C)O)CC[C@@H]12	6.68 µM (active)	–
NC(Cc1ccccc1)C(=O)O (stereo not given)	–	-0.901% (inactive)
NCCC(=O)[N-][C@@H](Cc1cnc[nH]1)C(=O)O.[Zn]	–	1.21% (inactive)
O=c1oc2cc(O)ccc2s1	–	8.74% (inactive)
COc1ccc(CC2c3cc(OC)c(OC)cc3CC[N+]2(C)CCC(=O)OCCCCCOC(=O)CC[N+]2(C)CCc3cc(OC)c(OC)cc3C2Cc2ccc(OC)c(OC)c2)cc1OC (stereo not given)	–	4.1% [at 31.4 µM] (inactive)
O=C(O)[C@H]1/C(=C/CO)O[C@@H]2CC(=O)N21	–	0.0412% (inactive)
